KDM5B inh: Primary screen for KDM5B Histone Demethylases FDH-coupled qHTS. 2.6% of 220,000 active. Lysine-specific demethylase 5B (Homo sapiens), Q9UGL1. AID 1347165, 2019. KDM5B demethylase, FDH-coupled NADH fluorescence (FDH is formaldehyde dehydrogenase). Potency, µM (highest dose often 57.7 µM), most hits filed as inhibitors; active = well fitted inhibition curve with a large enough effect; also: 0% is about no effect; nearly all actives have a fitted effect of over 70% in size
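KDM5BΔAP (200 nM final) in 50 mM HEPES pH 7.5, 0.01% Tween-20 was preincubated 10 min at RT with compound over a concentration range. Substrate mix (H3K4me3 12.5 µM, α-KG 25 µM, Fe²⁺, ascorbate, NAD⁺, FDH) was added, and NADH fluorescence change over 30 min gave dose-response curves.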
An asterisk follows results filed as active; i = inactive. Shown is part of a subset that was picked to be rich in hits. Potency is read from the fitted curve at half-maximal effect.

SMILES | KDM5B inh
O=C(NCc1cccc(F)c1)c1cnc2c(c1)N(C(=O)Cc1cccc(C(F)(F)F)c1)CCC2 | i
COc1cccc2cc(C(=O)N(Cc3ccccc3)Cc3ccccc3)c(=O)oc12 | i
CC(C)(C)C1CCC(=NNC(=O)C2CC2)CC1 (stereo not given) | i
N#Cc1cccc(-c2cn3c(n2)N(C(=O)c2cccs2)CCC3)c1 | 28µM*
CCOc1cccc(C(=O)NNC(=O)C2C3CCC(C3)C2C(=O)O)c1 (stereo not given) | i
COc1ccc(OC)c(-c2nc3ccc(-c4ccc(OC)c(OC)c4OC)cc3o2)c1 | i
CCNC(=O)N1CCOc2ccc(CCC(=O)Nc3ccc(F)cc3F)cc2C1 | i
Cc1cc(CC(C)NC(=O)Cc2c(C)[nH]c3ccccc23)n[nH]1 (stereo not given) | i
O=C(c1ccc(Cn2cccn2)o1)N1CCCC2(CCC(=O)N(C3CC3)C2)C1 (stereo not given) | i
CC(C)NC(=O)Cc1ccc(-n2c(=O)c3ccccc3n(Cc3cccc(Cl)c3)c2=O)cc1 | i
O=C(NCc1cccs1)c1cc(-c2cccnc2)nc2ccccc12 | i
CCc1ccc(NC(=O)c2ccc(Cn3ccn4nc5c(c4c3=O)CCCC5)cc2)cc1 | i
CN(C)C(CNC(=S)NC(C)(C)CC(C)(C)C)c1ccccc1 (stereo not given) | i
O=C1N(Cc2cccc(F)c2)CCCN1c1ccc(C(=O)N2CCc3ccccc32)cc1 | i
O=C(c1cc2n(n1)CC(c1ccc(Cl)cc1)OC2)N1CCN(c2ccccc2Cl)CC1 (stereo not given) | i
COc1ccccc1Cn1c(-c2ccccc2)nc(C)c(CCO)c1=O | i
CS(=O)(=O)N1CCCC(C(=O)NCCc2cccnc2)CCNC(=O)CC1 (stereo not given) | i
CCNC(=O)c1ccc2c(c1)NC(=O)CS2 | i
COc1ccc(-c2ccnc3nc(Cc4ccc(F)cc4)nn23)cc1OC | 28µM*
Cc1cn2nc(C(=O)NCc3ccc(F)cc3F)cc2c(N2CCCC2)n1 | i
CN(C)C(=O)c1nc(-c2ccc(S(C)(=O)=O)cc2)c2cnccn12 | 28µM*
Cc1cc(CNC(=O)c2ccc3c(c2)OCO3)c2ccccc2n1 | i
CC1(C)CC(NC(=O)C2CCN(S(=O)(=O)c3ccccc3)CC2)CC(C)(C)N1 | i
OCC1CN(c2ncccn2)CC12CCN(Cc1cc(Cl)ccc1F)CC2 (stereo not given) | 25µM*
CN(C)Cc1nnc(C2CC(NC(=O)c3cc(-c4cccn4C)n[nH]3)C2)n1C (stereo not given) | i
SMILES | KDM5B inh
CCCC1c2nccn2CCCN1C(=O)c1cc(C)no1 (stereo not given) | i
CCN(CC(=O)NC(C)(C)C)Cc1cccc2cccnc12 | i
O=C1NCCCCCN(C(=O)c2ccoc2)[C@@H]2C[C@@H](C(=O)N3CCc4ccccc4C3)C[C@H]12 | i
O=C(Nc1ccccc1C1CC1)C1CC1 | i
O=C(Nc1ccc(F)c(Cl)c1)c1ccc2c(Cl)c3c(nc2c1)CCC3 | i
Cc1scc(C(=O)NCc2cccnc2)c1C | i
CCCOCC(=O)N1CCc2onc(-c3ccc(C(F)(F)F)cc3)c2C1 | i
CC1(C(=O)Nc2ccccc2)CCc2cnc(N3CCOCC3)nc21 (stereo not given) | 35µM*
CN(C)C(=O)c1nc(-c2ccc(Cl)nc2)c2cnccn12 | i
O=C(O)CCn1ncc2cc(OCC3CCN(C(=O)Cc4ccccc4)CC3)ccc21 | i
N#CCCN(C(=O)COc1ncnc2sc3c(c12)CCCC3)c1ccccc1 | i
Cc1cc(SC(C(=O)O)c2ccccc2)ncn1 (stereo not given) | i
O=C(NCCCN1CCOCC1)c1ccc(-c2ccc(N3CCCCCC3)nc2)cc1 | 25µM*
Fc1ccccc1CNCCOc1ccccn1 | i
Cc1cc(C(=O)N2CC(F)(F)C[C@H]2c2nc(C3CC3)no2)on1 | i
COc1cc(-c2onc(C)c2C(=O)NCCc2ccc(F)cc2)cc(OC)c1OC | 28µM*
O=C(c1ccccc1)N1CCC(Oc2nccnc2N2CCOCC2)C1 (stereo not given) | i
COC(CNc1nc(-c2ccccn2)nc2c1c(C)nn2C)c1cccs1 (stereo not given) | 28µM*
COc1cccc(CN2CCn3c(nnc3[C@@H]3C[C@@H](O)CN3Cc3cccnc3)C2)c1 | i
CC(=O)NCCNc1cc(C)c2ccc(Cl)cc2n1 | 25µM*
O=C(CC[C@H]1NC(=O)c2ccccc2NC1=O)NCCc1ccncc1 | i
Cc1cn2nc(C(=O)N3CCN(c4ccccc4)CC3)cc2c(N(C)Cc2ccccc2)n1 | 25µM*
COCC1CN(S(=O)(=O)Cc2ccc(F)cc2)CC12CCNCC2 (stereo not given) | i

Screens as filed in PubChem BioAssay.
